UHRF1 MBD2 ctr: UHRF1 methylated DNA binding inhibitors, primary screen, counter-screen for MBD2 inhibitor project, biochemical, TR-FRET, human UHRF1, single concentration | UHRF1 binding to methylated oligo | E3 ubiquitin-protein ligase UHRF1 (Homo sapiens), Q96T88 | hit rate 0.75% among 370,000 | inhibition, % at 4.4 µM; in the data active = inhibition above about 21%;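 also: UHRF1 SRA domain binding a hemimethylated CpG hairpin DNA probe; 0% = median of test compound wells and 100% = reference inhibitor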
DNMT1 block: human DNMT1 methyltransferase inhibitors, primary screen, biochemical, molecular beacon, fluorescence, HinP1I cleavage, uHTS; inhibition (reported as % activation of signal), % at 10 µM; DNA (cytosine-5)-methyltransferase 1 (Homo sapiens), P26358; hit rate 0.83% among 360,000; in the data active = inhibition above about 50%
MBD2 DNA inh: inhibitors of MBD2 binding to methylated DNA, primary screen, biochemical, TR-FRET, DNA-binding domain, human. Methyl-CpG-binding domain protein 2 (Homo sapiens), Q9UBB5. MBD2 binding to methylated oligonucleotide. inhibition, % at 4.4 µM. hit rate 0.31% among 370,000. AID 686964, 2013; in the data active = inhibition above about 13%
Target sequence (Q9UBB5 whole entry, looked up, the tested form may be a part): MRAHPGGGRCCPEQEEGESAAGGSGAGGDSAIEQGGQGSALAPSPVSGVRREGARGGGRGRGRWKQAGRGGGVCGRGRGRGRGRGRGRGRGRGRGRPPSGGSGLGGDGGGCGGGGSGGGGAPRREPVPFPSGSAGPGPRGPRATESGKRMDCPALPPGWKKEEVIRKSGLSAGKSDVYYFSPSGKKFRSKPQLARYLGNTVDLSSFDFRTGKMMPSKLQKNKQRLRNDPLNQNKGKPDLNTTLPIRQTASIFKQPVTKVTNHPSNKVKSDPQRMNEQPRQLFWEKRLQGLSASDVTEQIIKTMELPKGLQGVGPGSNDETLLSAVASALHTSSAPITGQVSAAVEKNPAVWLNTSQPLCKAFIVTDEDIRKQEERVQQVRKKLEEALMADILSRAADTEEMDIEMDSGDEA
PG9 Ab binder: binders of HIV-1 gp120 antibody PG9, primary screen, biochemical, TR-FRET. HIV-1 gp120 / PG9 antibody interaction. TR-FRET gp120-PG9 antibody binding. inhibition, % at 6.7 µM. hit rate 0.43% among 360,000. AID 624416, 2012; in the data active = inhibition above about 8.5%
rCAG binder: binders of r(CAG) RNA repeats, primary screen, biochemical, fluorescence. r(CAG) RNA repeat, TO-PRO-1 dye displacement fluorescence. inhibition, % at 3 µM. hit rate 1.3% among 370,000. AID 651821, 2012;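 active = inhibition above the plate cutoff, the mean of all test compounds on that plate plus 3 SD, cut at about 35% in these data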;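 also: 0% = DMSO alone and 100% = 100 µM mitoxantrone as full dye displacement; higher means more dye released from RNA so lower well fluorescence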
LEDGF integ inh: blockers of LEDGF/p75-dependent integrase strand transfer – biochemical, TR-FRET, high throughput, primary screen. TR-FRET IN-LEDGF/p75 DNA integration, Eu/Cy5. inhibition, % at 3.7 µM. hit rate 0.64% among 370,000. AID 743269, 2014;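 active = inhibition above the screen-wide mean plus 3 SD, cut at about 13% in these data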;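 also: signal is the Cy5 over europium emission ratio at 671 and 618 nm; 0% = plate median of compound wells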
rCAG binder conf: small molecules binding CAG repeat RNA – biochemical, fluorescence, confirmation. shares compounds with rCAG binder. r(CAG) RNA repeat, TO-PRO-1 dye displacement fluorescence. inhibition, % at 3 µM. hit rate 70% among 4,300. AID 652065, 2013;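 active = inhibition above a per-plate cutoff, the mean inhibition of sample wells plus 3 SD, cut at about 35% in these data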;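 also: loss of TO-PRO-1 fluorescence as compound displaces dye from 1x1 AA loop RNA; 0% = DMSO only wells and 100% = 100 µM mitoxantrone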
DNA CAG counter: displacement of TO-PRO-1 from CAG DNA duplex, counter-screen for rCAG RNA repeat binder project, biochemical, fluorescence, TO-PRO-1 dye, d(CAG) DNA oligo. shares compounds with rCAG binder. d(CAG) DNA oligo TO-PRO-1 dye displacement. inhibition, % at 3 µM. hit rate 94% among 4,300. AID 652068, 2013;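 active = inhibition above its plate's cutoff, the mean test-well inhibition plus 3 SD, cut at about 4.8% in these data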;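 also: 0% = DNA dye mix with DMSO and 100% = 100 µM mitoxantrone; hits displace the dye from DNA and so lower well fluorescence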
dCAG dye DR: inhibitors of DNA CAG/GTC TO-PRO-1 complex, dose response, counter-screen for rCAG RNA repeat binder project, biochemical, fluorescence, TO-PRO-1 dye; hit rate 20% among 250; shares compounds with rCAG binder; DNA CAG/GTC duplex TO-PRO-1 dye displacement fluorescence; IC50, µM; in the data active = IC50 below about 10 µM
* hit, by the source's call; i = inactive; nt = no result shown. The list is not random: actives were taken first. Their share in the collection is about 3.5%.

SMILES | UHRF1 MBD2 ctr | DNMT1 block | MBD2 DNA inh | PG9 Ab binder | rCAG binder | LEDGF integ inh | rCAG binder conf | DNA CAG counter | others
Cc1ccccc1OCC(=O)Nc1ccc(S(=O)(=O)Nc2onc(C)c2C)cc1 | -1 | -1 | 1 | -3 | 31 | 4 | nt | nt
COc1ccc2ccccc2c1C=Nn1c(-c2n[nH]c3c2CCC3)n[nH]c1=S | -5 | nt | -4 | nt | 48* | 0 | 49* | 18*
COC(=O)c1ccccc1NC(=O)c1cc(-c2ccco2)on1 | 0 | 8 | 2 | -1 | 13 | -4 | nt | nt
O=C(CSc1nc2ccccc2s1)Nc1cc(S(=O)(=O)N2CCOCC2)ccc1O | 1 | -2 | 8 | 1 | 49* | -3 | 40* | 16*
Cc1noc(NS(=O)(=O)c2ccc(NC(=O)c3ccccc3NS(=O)(=O)c3ccc(F)cc3)cc2)c1C | -2 | 2 | 2 | 0 | 68* | 3 | 56* | 21*
O=C(O)c1ccn2c(C(=O)c3ccc(Cl)cc3)c(-c3ccccc3)cc2c1 | -1 | -1 | 3 | 0 | 68* | -2 | 64* | 23* | dCAG dye DR=i
CC(=O)OC[C@]1(OC(C)=O)C[C@@]23CC[C@H]4[C@@](C)(CCC[C@@]4(C)C(=O)O)[C@@H]2CC[C@@H]1C3 | -3 | 7 | -1 | 0 | 14 | 0 | nt | nt
O=C(CCN1C(=O)/C(=C/c2cccs2)SC1=S)Nc1ccc(C(=O)O)c(O)c1 | -6 | -3 | -4 | -1 | 93* | 5 | 80* | 50*
CCCC1CCC2(CCCN2CCOC(=O)Nc2ccc(Br)cc2)CC1 (configuration not stated) | 3 | nt | 5 | nt | nt | -1 | nt | nt
Cc1ccc(N2NC(=O)/C(=C\c3cc4c(cc3[N+](=O)[O-])OCO4)C2=O)cc1C | 0 | -13 | 3 | -1 | 64* | 12 | 45* | 18*
Cc1nnc(SCC(=O)Nc2nonc2C)s1 | 1 | 2 | 2 | -1 | -1 | -5 | nt | nt
C=CCn1c(SCc2ccccc2)nc2scc(-c3ccc(C)o3)c2c1=O | -1 | 5 | 7 | 0 | -1 | -5 | nt | nt
O=S(=O)(Nc1ccc(-c2nc3cccnc3s2)cc1)c1ccc(Cl)s1 | -2 | -9 | 4 | 2 | 66* | 0 | 71* | 32* | dCAG dye DR=i
c1ccc(-n2nnnc2-c2cccc3ccccc23)cc1 | -1 | 3 | 1 | 2 | 3 | -4 | nt | nt
Cc1csc(NC(=O)CSCC(=O)O)c1-c1nc2ccccc2s1 | -2 | 2 | -2 | -1 | 44* | 4 | 57* | 19*
COc1cc(/C=C(\C#N)C(=O)NCC2CCCO2)ccc1OCCC(C)C (configuration not stated) | -1 | -1 | 0 | -1 | -7 | 0 | nt | nt
Cn1c2ccccc2c2cc(/C=N/NC(=O)c3cc(O)ccc3O)ccc21 | 11 | 46 | 6 | -4 | 66* | 42* | 62* | 31*
C[C@@H]1CCCCO[C@H](CN(C)Cc2ccc(C(=O)O)cc2)[C@H](C)CN([C@@H](C)CO)C(=O)c2cc(NC(=O)Nc3ccc(C(F)(F)F)cc3)ccc2O1 | 4 | -7 | 10 | -2 | 50* | -1 | 53* | 15*
CC1=Nc2ccc(C)cc2/C1=C/c1c(N)n2c(S(=O)(=O)C(C)C)nsc2nc1=O | -1 | -12 | 0 | -2 | 80* | 1 | 75* | 37*
CC(=O)c1ccc(NC(=O)Nc2sc(NS(=O)(=O)c3ccccc3)nc2C)cc1 | 0 | 4 | 1 | -9 | 38* | -2 | 22 | 8.2*
O=[N+]([O-])c1ccc(NCCN2CCOCC2)c([N+](=O)[O-])c1 | -6 | 11 | -9 | 0 | -1 | -3 | nt | nt
CCOc1cc(/C=N/Nc2cccc(C(=O)O)c2)ccc1OC(=O)c1ccccc1 | 1 | 1 | 2 | -1 | 36* | 4 | 82* | 51*
CCn1nc(C)cc1C(=O)N1CCCC(Nc2ccc(C(C)C)cc2)C1 (configuration not stated) | 2 | 0 | 5 | -2 | -10 | -9 | nt | nt
Cc1noc(C)c1S(=O)(=O)Nc1ccc(C(=O)Nc2ccc(OC(F)(F)F)cc2)cc1 | 2 | 6 | 3 | 0 | 39* | -2 | 28 | 4.7*
O=C(NC(=S)Nc1ccc(Cl)c(C(=O)O)c1)c1ccc(OCc2ccccc2)cc1 | -1 | 10 | -2 | 2 | 68* | 4 | 62* | 25*
Cc1c(C)n(Cc2ccc(-c3ccccc3C(=O)O)cc2)c2ccc(C(=O)N[C@@H](C)c3ccc(Br)cc3)cc12 | -3 | nt | 2 | nt | 77* | 4 | 77* | 38*
Cc1ccc(CNC(=O)C2(S(=O)(=O)c3ccccc3)CC=CC2)cc1 | nt | 2 | nt | nt | nt | nt | nt | nt
CCOC(=O)/C=C/C(=O)Nc1ccc(S(=O)(=O)Nc2cc(C)on2)cc1 | 1 | 1 | 4 | -1 | 7 | -1 | nt | nt

Screening results: PubChem BioAssay, several laboratories
